This excerpt belongs to a sample that is enriched for hits.
AMPAR-TARP mod = modulators of AMPA receptor GluA2-stargazin complexes | HEK293 GluA2+stargazin, membrane potential dye (FDSS), glutamate EC50; hits were called plate by plate, in both directions | calls only at 30 µM | O88602+P19491 | hit rate 3.5% among 40,000 | AID 1259245;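 active = any of four per-well response measures lying three or more SD from its plate-wide compound average, in either direction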
GIRK2 activator = Activates human GIRK2-containing potassium channels. 34,000 tested, under 10 active. P48051. activation (% efficacy), % for hits at 37.5 µM. HEK293 GIRK2/NPY4 cells, thallium flux fluorescence;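 active = primary screen hit, no activity in plain HEK293 cells, and in GIRK2-only cells above 5% efficacy rising with concentration; inactive = the rest, including fluorescent compounds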;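 note: efficacy is normalized control-subtracted fluorescence 15 s after thallium addition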
Target sequence (P48051 whole entry, looked up): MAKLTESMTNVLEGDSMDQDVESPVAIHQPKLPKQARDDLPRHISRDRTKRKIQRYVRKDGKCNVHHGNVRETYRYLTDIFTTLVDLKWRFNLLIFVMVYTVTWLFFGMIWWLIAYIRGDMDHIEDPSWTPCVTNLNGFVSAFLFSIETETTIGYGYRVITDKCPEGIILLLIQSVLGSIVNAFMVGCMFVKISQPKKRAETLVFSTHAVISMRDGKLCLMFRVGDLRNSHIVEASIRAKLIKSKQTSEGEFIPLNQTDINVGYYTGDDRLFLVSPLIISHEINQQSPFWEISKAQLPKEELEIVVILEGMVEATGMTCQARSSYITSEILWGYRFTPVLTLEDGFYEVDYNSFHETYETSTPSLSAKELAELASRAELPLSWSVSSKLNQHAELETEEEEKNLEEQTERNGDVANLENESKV
Active calls of the source: *.

How did CCOC(=O)c1c(NC(=O)c2ccnn2C)sc2c1CCCC2 do in these assays?
GIRK2 activator: inactive

How did O=C(NC(=S)NC1CCS(=O)(=O)C1)c1ccc(Cl)cc1Cl (centres undefined) do in these assays?
AMPAR-TARP mod: inactive; GIRK2 activator: inactive

Results for O=C(CCSc1ccccc1)NCCC(O)c1cccs1 (centres undefined) ?
AMPAR-TARP mod: inactive; GIRK2 activator: inactive

How did CCOCCn1c(=O)c2c(nc3n2CC(C)CN3c2ccc(Br)cc2)n(C)c1=O (centres undefined) do in these assays?
AMPAR-TARP mod: inactive

What do the screens show for `CCC(C(=O)NCC(C)(O)COC)c1ccccc1` (centres undefined)?
AMPAR-TARP mod: inactive; GIRK2 activator: inactive

Results for COc1cccc(OCCn2c(CN3CCCCC3)nc3ccccc32)c1 ?
AMPAR-TARP mod: inactive

What do the screens show for `O=C(Nc1ccc(Cl)c(Cl)c1)Nc1ccc2cn[nH]c2c1`?
AMPAR-TARP mod: inactive; GIRK2 activator: inactive

How did COC(=O)N1CCC(CNS(=O)(=O)c2ccc(F)c(Cl)c2)CC1 do in these assays?
AMPAR-TARP mod: inactive; GIRK2 activator: inactive

What do the screens show for `Cc1nc(N2CCC(C(N)=O)CC2)nc(N2CCCC2)c1[N+](=O)[O-]`?
AMPAR-TARP mod: inactive; GIRK2 activator: inactive

What do the screens show for `CN(C)C(=O)CSc1ncnc2sc(-c3ccccc3)cc12`?
AMPAR-TARP mod: active; GIRK2 activator: inactive

How did COC(=O)c1sccc1S(=O)(=O)N1CCN(c2ccccc2F)CC1 do in these assays?
AMPAR-TARP mod: active

Results for Cc1c(C)n2c3c(=O)n(CC(N)=O)c(=O)n(C)c3nc2n1C1CCCCC1 ?
AMPAR-TARP mod: active

What do the screens show for `CCOc1ccc(C(=O)Nc2ccc3c(c2)CCC(=O)N3C)cc1`?
AMPAR-TARP mod: inactive

What do the screens show for `Cc1ccc(C)c(Cn2c(=O)c3c(nc4n(CCCN(C)C)c(C)c(C)n34)n(C)c2=O)c1`?
AMPAR-TARP mod: inactive; GIRK2 activator: inactive

What do the screens show for `O=C(Cc1cccs1)N1CCN(c2ccc(-c3ccccn3)nn2)CC1`?
AMPAR-TARP mod: active; GIRK2 activator: inactive

Results for NC(=O)c1ccsc1NC(=O)CCCS(=O)(=O)c1ccccc1 ?
AMPAR-TARP mod: inactive; GIRK2 activator: inactive

How did CCn1nc(C(=O)Nc2nnc(-c3ccc(OC)cc3)o2)cc1C do in these assays?
GIRK2 activator: inactive

Results for COc1ccc(OC)c(S(=O)(=O)Nc2ccc3c(c2)N(S(C)(=O)=O)CCC3)c1 ?
AMPAR-TARP mod: inactive

What do the screens show for `CCc1c(C#N)c(SCCC(=O)NCc2ccc3c(c2)OCO3)nc2c1C(=O)CC(C)(C)C2`?
AMPAR-TARP mod: inactive; GIRK2 activator: inactive

Results for Cc1cccc(NC(=O)C(=O)NC(C)c2ccccc2)n1 (centres undefined) ?
AMPAR-TARP mod: inactive

Results for CCCCS(=O)(=O)NCCNc1cc(-n2cccn2)ncn1 ?
AMPAR-TARP mod: active; GIRK2 activator: inactive

Results for COc1cc(OC)c(NC(=O)NCCNc2nc(C)cc(N3CCCCC3)n2)cc1Cl ?
AMPAR-TARP mod: active; GIRK2 activator: inactive

How did COc1ccc(-c2cc(C(F)(F)F)nc(SCC(=O)N3CCCC3)n2)cc1OC do in these assays?
AMPAR-TARP mod: inactive

What do the screens show for `COc1ccc(NC(=O)c2cc(-c3ccc(Cl)cc3)oc2C)cc1`?
AMPAR-TARP mod: inactive

How did CC1CN(c2oc(-c3ccco3)nc2S(=O)(=O)c2ccc(F)cc2)CC(C)O1 (centres undefined) do in these assays?
AMPAR-TARP mod: inactive; GIRK2 activator: inactive

What do the screens show for `Cc1ccccc1Cn1c(C2CC(=O)N(C(C)(C)C)C2)nc2ccccc21` (centres undefined)?
AMPAR-TARP mod: active

How did O=[N+]([O-])c1cc(/C=C/c2ccc3cccc(O)c3n2)ccc1O do in these assays?
AMPAR-TARP mod: active

How did COc1ccccc1-c1cnn2c(N3CCN(CC#N)CC3)cc(C)nc12 do in these assays?
AMPAR-TARP mod: inactive; GIRK2 activator: inactive

Results for Fc1ccccc1Nc1nc(N2CCOCC2)c2ccccc2n1 ?
AMPAR-TARP mod: active

How did COc1ccc(S(=O)(=O)CCCC(=O)Nc2cc(C)nn2C)cc1 do in these assays?
GIRK2 activator: inactive

What do the screens show for `COc1ccc(OC)c(CNC(=O)c2ccc(-n3nc(C)c(C)c3C)nc2)c1`?
GIRK2 activator: inactive

How did CC(C)Cc1cnc2c(c1SCCC1OCCO1)c(=O)n(C)c(=O)n2C do in these assays?
AMPAR-TARP mod: inactive; GIRK2 activator: inactive

What do the screens show for `Cc1ccc(NC(=O)c2ccc(=O)n(CC(=O)Nc3ccccc3C)n2)cc1`?
AMPAR-TARP mod: inactive; GIRK2 activator: inactive

How did CC1CC(C)CN(Cc2nc3c(c(=O)n(C)c(=O)n3C)n2CC(=O)C(C)(C)C)C1 (centres undefined) do in these assays?
AMPAR-TARP mod: active; GIRK2 activator: inactive

What do the screens show for `COc1ccc(C(=O)Oc2c(S(=O)(=O)c3ccc(C)cc3)c(C)nn2C(C)(C)C)cc1OC`?
AMPAR-TARP mod: active

Results for COc1ccccc1-c1c(C)oc2cc(OC(=O)N3CCOCC3)ccc2c1=O ?
AMPAR-TARP mod: inactive

How did O=C(Nc1ccc(F)c(C(F)(F)F)c1)C1CN(C(=O)c2cccs2)C1 do in these assays?
AMPAR-TARP mod: inactive; GIRK2 activator: inactive

How did O=S(=O)(c1cccs1)N1CCN(c2ccc(-c3ccccc3)nn2)CC1 do in these assays?
AMPAR-TARP mod: inactive; GIRK2 activator: inactive

How did O=C(NCc1ccc(F)cc1)C(=O)NCC(O)c1ccc(C(F)(F)F)cc1 (centres undefined) do in these assays?
AMPAR-TARP mod: inactive

Results for COc1ccc(CCC(=O)Nc2cccc(-n3c(C)nc4ccccc4c3=O)c2)cc1 ?
AMPAR-TARP mod: active

Results for O=C(CS(=O)(=O)Cc1ccccc1)Nc1nc(-c2cc([N+](=O)[O-])cs2)cs1 ?
AMPAR-TARP mod: inactive; GIRK2 activator: inactive

Results for O=C(NCC(c1cccs1)N1CCOCC1)c1c(F)cccc1Cl (centres undefined) ?
AMPAR-TARP mod: inactive; GIRK2 activator: inactive

What do the screens show for `COC(=O)NCCc1nc2ccccc2n1Cc1c(F)cccc1Cl`?
AMPAR-TARP mod: active

What do the screens show for `Cc1cc(C(=O)Nc2nc3c(C)c(Cl)ccc3s2)on1`?
AMPAR-TARP mod: inactive; GIRK2 activator: inactive

Results for O=C(COc1ncccn1)N1CCN(c2ccc(Nc3ccccn3)nn2)CC1 ?
AMPAR-TARP mod: active; GIRK2 activator: inactive

How did C=CCN1CC(c2nc3ccccc3n2Cc2c(Cl)cccc2Cl)CC1=O (centres undefined) do in these assays?
AMPAR-TARP mod: active

How did Cc1cc(C)c(S(=O)(=O)N(C)c2c(C)cccc2C)cc1N(C)S(=O)(=O)c1ccccc1 do in these assays?
AMPAR-TARP mod: inactive

What do the screens show for `COC(=O)Cn1c(=O)c2c(nc3n(-c4ccc(C(F)(F)F)cc4)c(C)c(C)n23)n(C)c1=O`?
AMPAR-TARP mod: inactive

How did Cc1nn(C2CCS(=O)(=O)C2)c2nc(-c3ccccc3)cc(C(=O)NCCc3ccccc3)c12 (centres undefined) do in these assays?
AMPAR-TARP mod: inactive; GIRK2 activator: inactive

Results for Cc1nc2ccc(NC(=O)c3ccc(S(=O)(=O)C(C)C)cc3)cc2s1 ?
AMPAR-TARP mod: active
